SMN2 splice enh = SMN2 splice variant enhancement; actives 2.8% (n = 210,000); AID 1458; Potency, µM (titrated, usually from 46.1 µM), for the others: at the highest dose activity change, positive = activation, usual class: activators; HEK293 SMN2-luciferase splicing reporter, luminescence, 30-36 h; further: % of control where 0% means no effect; nearly all actives have a fitted effect of over 55% in size
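HEK293 cells carry an SMN2 minigene-luciferase reporter in which exon 7 inclusion puts luciferase in frame. Cells were seeded at 2000 cells/well, attached for 10-12 hours, then exposed to compounds for 30-36 hours at 37C before ONE-Glo luminescence.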
ELG1 repair inh = ELG1-dependent DNA repair inhibition; HEK293T ELG1-luciferase reporter, luminescence, 16 h; DNA damage induced by 5-fluorouridine; Potency, µM (titrated, usually from 46.1 µM), without a hit: top-dose activity change, negative = inhibition, most hits filed as inhibitors; actives 2.3% (n = 330,000); AID 504467; further: on the % scale 0 is the no-effect control and ±100 the full control effect; nearly all actives have a fitted effect of over 55% in size
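Overnight (16 hr) co-exposure of 2,000 cells/well to 5-fluorouridine and compound at 37 °C preceded detection. Luciferase was quantified via ONE-Glo luminescence; loss of signal denotes inhibition.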
NPC1 promoter act = activates the NPC1 promoter; Huh7 NPC1 promoter luciferase reporter, 24 h; Potency, µM (highest dose often 9.22 µM), inactives show at the top dose activation, hits mostly activators; actives 2.4% (n = 320,000); AID 485313; further: % of control where 0% means no effect; nearly all actives have a fitted effect of over 60% in size
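Stable NPC1-promoter luciferase Huh7 line; cpd (DMSO) 24 h, 37 °C, 5% CO2; Amplite luciferase reagent 10 min RT; luminescence readout. qHTS format.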
Rab9 prom act = activates the Rab9 promoter; actives 2.8% (n = 320,000); Huh7 Rab9 promoter-luciferase reporter, luminescence, 24 h; Potency, µM (doses to about 9.22 µM), for inactives: at the highest dose activation, negative = inhibition, actives largely listed as activators; AID 485297; further: % of control where 0% means no effect; nearly all actives have a fitted effect of over 60% in size
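Measured in stably transfected Huh7 cells bearing a Rab9 promoter–luciferase construct: 24 h compound treatment at 37 °C, followed by luminescence detection.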
FLuc counter = counter-screen for miR-21 project: firefly luciferase inhibitors or activators. P08659. purified FLuc, Km substrates, luminescence inhibition. Potency, µM (series often up to 57.5 µM), without a hit: at the top dose activity change, negative = inhibition, most hits filed as inhibitors. actives 6.9% (n = 360,000). AID 588342;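 further: plate controls were vehicle for no effect and reference inhibitor for full effect; nearly all actives have a fitted effect of over 55% in size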
Target sequence (P08659 whole entry, looked up): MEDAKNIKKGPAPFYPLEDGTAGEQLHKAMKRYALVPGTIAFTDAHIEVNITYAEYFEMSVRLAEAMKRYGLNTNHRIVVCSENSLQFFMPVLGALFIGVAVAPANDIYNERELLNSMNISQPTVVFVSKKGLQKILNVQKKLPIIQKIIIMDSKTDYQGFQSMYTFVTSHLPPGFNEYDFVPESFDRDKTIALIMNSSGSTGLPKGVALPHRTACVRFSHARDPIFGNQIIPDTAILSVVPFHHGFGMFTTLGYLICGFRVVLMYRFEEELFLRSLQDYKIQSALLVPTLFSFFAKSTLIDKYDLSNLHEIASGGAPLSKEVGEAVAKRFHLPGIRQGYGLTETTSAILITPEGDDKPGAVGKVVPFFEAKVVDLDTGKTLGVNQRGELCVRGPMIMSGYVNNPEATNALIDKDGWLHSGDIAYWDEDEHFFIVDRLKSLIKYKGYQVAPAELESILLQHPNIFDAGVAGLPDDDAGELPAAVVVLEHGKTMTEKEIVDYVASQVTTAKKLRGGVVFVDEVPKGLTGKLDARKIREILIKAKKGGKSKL
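Biochemical qHTS of compounds, final roughly 60 µM downward over six points, against 10 nM purified firefly luciferase using Km concentrations of substrates (10 uM D-luciferin, 10 uM ATP) in Tris acetate pH 7.5 buffer; luminescence output.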
ELG1 genotox = genotoxicity induction in ELG1-luciferase HEK293T cells; AID 504466; actives 1.3% (n = 330,000); HEK293T ELG1-luciferase reporter, luminescence, 16 h; Potency, µM (doses to about 46 µM), for the others: at the highest dose activity change, positive = activation, usual class: activators; further: % of control where 0% means no effect; nearly all actives have a fitted effect of over 60% in size
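Quantitative HTS format in 1536-well plates. HEK293T ELG1-luciferase reporter cells receive test compound and are incubated 16 hr at 37 °C, 5% CO2; ONE-Glo added, 30 min room temperature, then luminescence read.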
Active calls of the source: *. Most compounds without a hit are left out; they make up all but 9.2% or so of the library. The call rests on the fitted dose curve; in most records, active means well fitted curve in the direction sought with a large enough effect; inconclusive means small, poorly fitted or top-dose-only effect, or another doubt; inactive means no such curve, though single readings can be large; an effect the other way counts as inactive or inconclusive. Potency means the concentration at half of the fitted maximal effect.

How did COc1ccc(NC(=O)O/N=C/c2ccccc2Cl)cc1 do in these assays?
ELG1 repair inh: inconclusive; NPC1 promoter act: 4.5%; Rab9 prom act: -1.6%; FLuc counter: 30.1µM*; ELG1 genotox: 16.2%

What do the screens show for `Cc1cc(C(=O)COC(=O)c2n[nH]c(=O)c3ccccc23)c(C)n1C(C)C`?
ELG1 repair inh: inconclusive; NPC1 promoter act: 26.7%; Rab9 prom act: inconclusive; FLuc counter: 1.69µM*; ELG1 genotox: inconclusive

How did COc1ccc(C(=O)Nc2cccc(C(=O)N/N=C/c3ccc(OC)cc3OC)c2)cc1 do in these assays?
ELG1 repair inh: inconclusive; NPC1 promoter act: inconclusive; Rab9 prom act: 3.98µM*; FLuc counter: 1.9µM*; ELG1 genotox: 1.1%

How did Cc1cc2c(cc1S(=O)(=O)Nc1cccc(C#N)c1)OCC(=O)N2 do in these assays?
FLuc counter: -4.4%

How did COc1ccccc1/C=C\C=N\NC(=O)c1ccco1 do in these assays?
SMN2 splice enh: 23.2%; ELG1 repair inh: inconclusive; NPC1 promoter act: 20.4%; Rab9 prom act: inconclusive; FLuc counter: inconclusive; ELG1 genotox: inconclusive

What do the screens show for `Cc1cccc(C)c1NC(=O)CSc1nnc(C)n1CC1CCCO1` (stereo unspecified)?
SMN2 splice enh: 0.9%; ELG1 repair inh: 10.2%; NPC1 promoter act: -2.2%; Rab9 prom act: -1.3%; FLuc counter: -0.2%; ELG1 genotox: -1.9%

What do the screens show for `O=C(Nc1cc(-c2ccccc2)[nH]n1)c1ccccc1F`?
ELG1 repair inh: inconclusive; NPC1 promoter act: 1.78µM*; Rab9 prom act: 1.41µM*; FLuc counter: 8.49µM*; ELG1 genotox: inconclusive

How did N#CCc1c(C#N)c(N)nc(N2CCN(C=O)CC2)c1C#N do in these assays?
SMN2 splice enh: -1.0%; ELG1 repair inh: -1.2%; NPC1 promoter act: 23.3%; Rab9 prom act: -3.3%; FLuc counter: 0.4%; ELG1 genotox: 2.0%

How did COc1ccc(/C=N/NC(=O)c2[nH]ncc2Br)c(OC)c1 do in these assays?
SMN2 splice enh: 25.1%; ELG1 repair inh: inconclusive; NPC1 promoter act: 0.7%; Rab9 prom act: -7.7%; FLuc counter: 2.39µM*; ELG1 genotox: 25.9µM*

Results for O=C(CSc1ccc(Cl)cc1)N1N=CCC1c1ccccc1 (stereo unspecified) ?
ELG1 repair inh: -0.3%; NPC1 promoter act: -2.7%; Rab9 prom act: 3.0%; FLuc counter: -13.5%; ELG1 genotox: -0.3%

How did CCn1c(C)nc2cc(C(=O)N/N=C/c3cccc(O)c3O)ccc21 do in these assays?
ELG1 repair inh: inconclusive; NPC1 promoter act: -18.9%; Rab9 prom act: -13.5%; FLuc counter: 8.49µM*; ELG1 genotox: inconclusive

What do the screens show for `CC(C)C(c1nnnn1CCc1ccccc1)N1CCSCC1` (stereo unspecified)?
ELG1 repair inh: 13.1%; NPC1 promoter act: -5.7%; Rab9 prom act: -6.1%; FLuc counter: 6.0%; ELG1 genotox: -6.8%

Results for CCOc1ccc(OCC(=O)Nc2nccs2)cc1 ?
SMN2 splice enh: 5.01µM*; ELG1 repair inh: inconclusive; NPC1 promoter act: 0.501µM*; Rab9 prom act: inconclusive; FLuc counter: 0.953µM*; ELG1 genotox: 0.92µM*

What do the screens show for `N#Cc1cccc(C(=O)Nc2ccccc2C(=O)NC2CC2)c1`?
ELG1 repair inh: 7.2%; NPC1 promoter act: -1.7%; Rab9 prom act: -0.8%; FLuc counter: -2.9%; ELG1 genotox: -2.8%

How did CCn1c(C)nc2cc(C(=O)N/N=C/c3ccc(OC)c(O)c3)ccc21 do in these assays?
SMN2 splice enh: -17.2%; ELG1 repair inh: 2.7%; NPC1 promoter act: 2.9%; Rab9 prom act: -3.2%; FLuc counter: inconclusive; ELG1 genotox: 2.6%

How did CCCCn1c(N)c(N(CCOC)C(=O)c2cc(-c3ccc(OC)cc3)nc3ccccc23)c(=O)[nH]c1=O do in these assays?
ELG1 repair inh: -0.8%; NPC1 promoter act: 6.0%; Rab9 prom act: -1.6%; FLuc counter: inconclusive; ELG1 genotox: 15.7%

How did Cc1cccc(SCC(=O)Nc2ccc3c(c2)OCCO3)c1 do in these assays?
ELG1 repair inh: inconclusive; NPC1 promoter act: 2µM*; Rab9 prom act: 3.98µM*; FLuc counter: inconclusive; ELG1 genotox: -0.8%

How did O=C1CC(c2ccccc2)CC(=O)C1=CN1CCCC1 (stereo unspecified) do in these assays?
ELG1 repair inh: -4.6%; NPC1 promoter act: -1.7%; Rab9 prom act: -3.9%; FLuc counter: -2.7%; ELG1 genotox: -2.5%

Results for C[n+]1cc[nH]c1SCC(=O)c1ccccc1 ?
SMN2 splice enh: 20.8%; ELG1 repair inh: inconclusive; NPC1 promoter act: inconclusive; Rab9 prom act: inconclusive; FLuc counter: 23.9µM*; ELG1 genotox: 18.4µM*

Results for CN(C)c1ccc(Nc2nc(N)c3ccccc3n2)cc1 ?
ELG1 repair inh: inconclusive; NPC1 promoter act: inconclusive; Rab9 prom act: 0.1µM*; FLuc counter: 0.19µM*; ELG1 genotox: inconclusive

What do the screens show for `O=C(/C=C/c1cccs1)NCc1ccccc1`?
SMN2 splice enh: inconclusive; ELG1 repair inh: inconclusive; NPC1 promoter act: 8.9%; Rab9 prom act: -5.2%; FLuc counter: -19.2%; ELG1 genotox: 6.9%

What do the screens show for `Cc1ccc(-c2cc(-c3ccc(C)cc3O)[nH]n2)cc1`?
ELG1 repair inh: inconclusive; NPC1 promoter act: 0.708µM*; Rab9 prom act: 0.891µM*; FLuc counter: 2.39µM*; ELG1 genotox: inconclusive

How did CC(=O)Nc1cc2nn(-c3ccccc3)nc2cc1C do in these assays?
ELG1 repair inh: inconclusive; NPC1 promoter act: 0.631µM*; Rab9 prom act: 0.562µM*; FLuc counter: 2.39µM*; ELG1 genotox: 3.26µM*

How did COCCNC(=O)c1cc(-c2ccc3c(c2)OCO3)on1 do in these assays?
SMN2 splice enh: 11.2µM*; ELG1 repair inh: inconclusive; NPC1 promoter act: 1.58µM*; Rab9 prom act: 2.51µM*; FLuc counter: 6.75µM*; ELG1 genotox: inconclusive

What do the screens show for `CCn1nc(C)c(/C=N/NC(=O)c2nc3nc(C)cc(C)n3n2)c1C`?
ELG1 repair inh: -0.8%; NPC1 promoter act: -4.7%; Rab9 prom act: -6.8%; FLuc counter: 1.1%; ELG1 genotox: -1.7%

How did Cc1ccc(C(=O)N[C@H](C(=O)Nc2cc(Cl)cc(Cl)c2)C(C)C)cc1 do in these assays?
SMN2 splice enh: 6.7%; ELG1 repair inh: 5.1%; NPC1 promoter act: -1.7%; Rab9 prom act: -4.4%; FLuc counter: -1.0%; ELG1 genotox: 1.2%

How did O=S(=O)(CCSc1nc2ccccc2o1)c1nc2ccccc2s1 do in these assays?
SMN2 splice enh: 17.8µM*; ELG1 repair inh: inconclusive; NPC1 promoter act: -0.7%; Rab9 prom act: -7.6%; FLuc counter: -0.3%; ELG1 genotox: -2.2%

What do the screens show for `CCOC(=O)C1CCN(CCC(=O)Nc2ccc(Br)c(C)c2)CC1`?
SMN2 splice enh: 2.8%; ELG1 repair inh: -1.0%; NPC1 promoter act: 4.5%; Rab9 prom act: 1.8%; FLuc counter: -0.1%; ELG1 genotox: -3.3%

Compound activity from PubChem.
